Rows were chosen to be rich in hits. Some 2.7% of all compounds tested hit in one or more screens of this group.
TGFb SMAD3 inh = TGF-b pathway inhibition | HepG2 CAGA-GFP TGF-b/SMAD3 reporter, GFP fluorescence, 18 h; TGF-beta stimulated, 500 pg/mL final | Potency, µM (doses to about 46.1 µM), without a hit: top-dose activity, negative = inhibition, actives largely listed as inhibitors | 1.2% of 410,000 active; further: on the % scale 0 is the no-effect control and ±100 the full control effect; nearly all actives have a fitted effect of over 65% in size
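Per well, imaged GFP fluorescence of HEPG2 CAGA-GFP cells gives the signal; cells get compound, then TGF-beta (500 pg/mL final), 18 h at 37 degrees C; %Activity versus -TGF-beta and +DMSO controls.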
ALOX12 inh = inhibitors of human 12S-lipoxygenase ALOX12. P18054. purified 12hLO, xylenol orange hydroperoxide absorbance. Potency, µM (doses to about 108 µM), inactives show at the top dose activity change, negative = inhibition, hits mostly inhibitors. 1.1% of 580,000 active; further: on the % scale 0 is the no-effect control and ±100 the full control effect
Target sequence (P18054 whole entry, looked up): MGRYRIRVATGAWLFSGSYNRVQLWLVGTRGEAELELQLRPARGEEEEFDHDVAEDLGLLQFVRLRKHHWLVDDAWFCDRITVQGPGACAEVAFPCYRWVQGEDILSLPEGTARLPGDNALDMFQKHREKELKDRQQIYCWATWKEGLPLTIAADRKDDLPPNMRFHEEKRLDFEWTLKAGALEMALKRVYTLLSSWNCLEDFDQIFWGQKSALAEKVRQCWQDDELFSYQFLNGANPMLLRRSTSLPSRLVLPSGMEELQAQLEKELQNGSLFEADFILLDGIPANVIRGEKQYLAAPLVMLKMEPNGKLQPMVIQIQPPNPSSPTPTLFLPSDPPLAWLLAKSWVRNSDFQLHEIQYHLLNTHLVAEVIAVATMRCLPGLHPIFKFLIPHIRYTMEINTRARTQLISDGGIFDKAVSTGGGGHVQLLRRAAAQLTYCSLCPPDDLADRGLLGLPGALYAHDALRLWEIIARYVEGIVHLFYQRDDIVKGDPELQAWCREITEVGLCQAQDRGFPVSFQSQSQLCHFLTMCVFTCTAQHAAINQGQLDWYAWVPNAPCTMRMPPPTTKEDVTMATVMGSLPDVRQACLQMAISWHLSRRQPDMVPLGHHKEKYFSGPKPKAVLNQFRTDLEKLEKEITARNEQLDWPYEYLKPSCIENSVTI
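Purified human 12hLO at 150 nM in 25 mM Hepes, 0.01% Triton X-100, pH 7.0, preincubated 15 min at room temperature with compound. Reaction started with 40 uM arachidonic acid, 30 min at room temperature. Hydroperoxide measured by Fe-xylenol orange, 573/405 nm absorbance ratio.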
ATXN viability = viability counter-screen for ATXN expression inhibitors | S2 cells (HEK-293 line with an ATXN2-luciferase reporter) viability, CellTiter-Fluor protease fluorescence, 24 h | Potency, µM (top dose mostly 56.7 µM), most hits filed as cytotoxic | 0.49% of 400,000 active; further: nearly all actives have a fitted effect of over 40% in size
ATXN2 expr inh = reduces ATXN2 reporter expression in HEK-293 cells; Potency, µM (doses to about 57 µM), for inactives: at the top dose activity change, negative = inhibition, hits mostly inhibitors; 0.72% of 360,000 active; AID 1745845; HEK-293 ATXN2-luciferase reporter, luminescence, 24 h; further: on the % scale 0 is the no-effect control and ±100 the full control effect; nearly all actives have a fitted effect of over 55% in size
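ATXN2-luciferase reporter cells (luciferase flanked by upstream and downstream ATXN2 gene portions) were treated 24 h at 37 °C with compounds at up to 57 uM. SteadyGlo luminescence gave expression; GF-AFC fluorescence gave viability.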
HepG2 tox = HepG2 cytotoxicity, counter-screen for TGF-b inhibitors | HepG2 CAGA-GFP viability, ATP luminescence, 18 h | Potency, µM (doses to about 46.1 µM), for inactives: at the highest dose activity change, negative = cytotoxicity, hits mostly cytotoxic | 0.76% of 410,000 active
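HepG2 CAGA-GFP cells (1000/well, DMEM with 1% FBS) received compound, then TGF-beta at 500 pg/mL final, and were incubated 18 hours at 37 degrees C. Viability was read by CellTiter-Glo luminescence. Media-only wells were set as complete cell-killing and DMSO as no toxicity.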
* = called active by the depositor; i = inactive; ? = inconclusive; . = no result shown; ! = not confirmed by another sample; [ ] = remark or other dose. The call rests on the fitted dose curve; in most records, active means well fitted curve in the direction sought with a large enough effect; inconclusive means small, poorly fitted or top-dose-only effect, or another doubt; inactive means no such curve, though single readings can be large; an effect the other way counts as inactive or inconclusive. Potency means the concentration at half of the fitted maximal effect.

SMILES | TGFb SMAD3 inh | ALOX12 inh | ATXN viability | ATXN2 expr inh | HepG2 tox
CCOC(=O)c1ccc(N2C(=O)c3[nH]nc(-c4ccccc4)c3C2c2cccs2)cc1 (configuration not stated) | 7.08µM* | -6.1% | . | . | -45.9%
CCC(C)(C)C1CCc2c(sc(NC(=O)/C=C/c3ccccc3)c2C#N)C1 (configuration not stated) | . | 28.0% | . | . | .
O=C1C(SCCO)=C(SCCO)C(=O)c2ccccc21 | 3.16µM* | ? | . | ? | 7.08µM*!
CCN(Cc1ccccc1)S(=O)(=O)c1ccc(C(=O)N(CCCN(C)C)c2nc3cc(OC)ccc3s2)cc1 | ? | ? | ? | ? | 22.4µM*
Cc1ccc(-n2cc(CNC(C)c3cnn(C)c3C)c(-c3ccc(F)cc3)n2)cc1 (configuration not stated) | 12.6µM* | 10.8% | ? | . | -72.7%
COc1ccc(C(=O)/C=C2/C(=O)Nc3ccccc32)cc1 | ? | -27.1% | ? | ? | 14.1µM*
CCc1cnc(Nc2nc(C(N)Cc3ccc(Cl)cc3)cs2)nc1 (configuration not stated) | ? | -17.5% | . | ? | -109.5%
CC(=O)c1cccc(-c2ccnc3c2CC(C(=O)Nc2ccc(Cl)c(C(F)(F)F)c2)O3)c1 (configuration not stated) | 12.6µM* | ? | ? | 0.0% | -23.0%
Cc1ccc(C)c(N2CCN(C(=O)c3cc4c(C)nc5ccccc5c4o3)CC2)c1 | ? | -6.0% | ? | . | -121.3%
COc1ccc(/C=C/C(=O)c2ccc(OC)cc2OC)cc1 | 1.5% | -4.7% | ? | -10.5% | -18.8%
COc1ccc(CN(C(=O)Cc2cccs2)C(C(=O)NC2CCCC2)c2ccncc2)cc1 (configuration not stated) | -20.1% | ? | i | 0.5% | 1.0%
CC1(Cc2ccc3c(c2)OCO3)C(=O)Nc2ccc(-c3cccc(C(F)(F)F)c3)cc21 (configuration not stated) | ? | -25.0% | ? | ? | 17.8µM*
COc1ccc(Cn2c(C(=O)O)c(CNCc3cccs3)c3ccc(C)cc32)cc1 | ? | ? | 5.01µM* | ? | -40.7%
Cc1ccc(S(=O)(=O)N(C)Cc2ccc(C(=O)N/N=C/c3ccc(OC(F)F)cc3)cc2)cc1 | ? | -18.4% | 11.2µM* | ? | 5.2%
CCOc1ccccc1NS(=O)(=O)c1cc(-c2cnc(C)o2)ccc1C | . | -1.4% | . | . | .
Fc1ccccc1NC(=S)NCCc1ccc(Cl)cc1 | ? | 39.8µM* | i | 18.2% | -17.2%
OC(CN1CCOCC1)CN1CCOCC1 | 2.0% | ? | i | 2.0% | -3.3%
CCOc1cc(CNCCO)cc(Br)c1OCc1ccc(Cl)cc1Cl | ? | 3.6% | . | 20µM* | 15.8µM*
COC(=O)CN=Cc1c(C)[nH]n(-c2ccccc2)c1=O | 8.1% | 9.3% | i | . | -2.2%
CC(C)NC(=O)NC(=O)C(C)Nc1ccc(F)cc1 (configuration not stated) | . | -11.1% | . | . | .
CC1CCCC=CC2CC(OC(=O)CN(C)C)CC2C(O)C=CC(=O)O1 (configuration not stated) | ? | -6.7% | ? | ? | -34.3%
NC(N)=N/N=C/c1ccc(OCc2ccccc2Cl)cc1 | ? | ? | 28.2µM* | 14.1µM* | -96.1%
COc1cc(CNn2c(C)n[nH]c2=S)cc(Cl)c1OCc1ccccc1 | -5.5% | 20µM* | i | -22.1% | -7.7%
Cc1ccc(OCn2ccc(C(=O)N3CCN(Cc4ccccc4F)CC3)n2)c(C)c1 | . | -2.8% | . | . | .
COC(=O)Cc1ccc(NC(=O)c2ccc(C(C)(C)C)cc2)cc1 | 8.9% | -6.0% | i | 0.794µM* | -29.8%
SMILES | TGFb SMAD3 inh | ALOX12 inh | ATXN viability | ATXN2 expr inh | HepG2 tox
CN(CCO)c1cc(Sc2nc3ccccc3s2)c2nonc2c1[N+](=O)[O-] | ? | ? | 14.1µM* | 10µM* | -99.2%
COc1ccc(N2CSC3=C(C#N)C(c4cc(OC)c(OC)cc4OC)CC(=O)N3C2)c(OC)c1 (configuration not stated) | -0.5% | 28.2µM* | ? | -35.2% | -4.8%
CCN1CCN(c2ccc(S(=O)(=O)N3CCOCC3)cc2NC(=O)C2CCC(C(C)(C)C)CC2)CC1 (configuration not stated) | ? | ? | i | . | 20µM*
OC1c2cc(Br)ccc2N=C2CCCCCN21 (configuration not stated) | -17.7% | 2.5% | i | 6.0% | -24.3%
Cc1ccc(NC(=O)c2cc(-c3cccnc3)nc3ccccc23)c(O)c1 | . | -53.2% | . | . | .
C/C(=N\Nc1ccc(C)c(Cl)c1)c1ccncc1 | 13.0% | 44.7µM* | i | 1.3% | -17.5%
Cc1ccc(C(=O)N/N=C/c2ccc(-c3cccc(Cl)c3)o2)cn1 | ? | 194.8% | i | -29.6% | -12.2%
Cc1nc2cc(NC(=O)C3CC(=O)N(C4CC4)C3)ccc2o1 (configuration not stated) | . | 13.3% | . | . | .
Fc1ccc(-c2cnc3n[nH]c(-c4ccccc4)c3n2)cc1 | . | 11.3%[176 µM] | . | . | .
C=CCC[C@H](Cc1ccc(F)cc1)C(=O)OC[C@@H](Cc1c[nH]c2ccccc12)NC(=O)[C@@H](CC=C)CC(=O)N[C@@H](CO)Cc1ccccc1 | 10µM* | ? | 12.6µM* | ? | -56.5%
CC(NC(=O)C1CC1)C1CC2CCC1C2 (configuration not stated) | . | 32.3% | . | . | .
CCOc1cc(N2CCOCC2)c(OCC)cc1NC(=O)CSc1ncccc1C(=O)O | 2.7% | 11.2µM* | i | 4.7% | -3.1%
COc1cc2cc(C(=O)NCC(=O)Nc3ccc4c(c3)OCO4)n(C)c2c(OC)c1OC | . | 41.7% | . | . | .
O=C(c1ccccc1F)N1CCC2(C1)C(=O)Nc1ccccc12 (configuration not stated) | . | 0.6%[6.33 µM] | . | . | .
CN(C)CCNc1oc(COc2ccc(-c3ccccc3)cc2)nc1C#N | ? | 0.0% | ? | ? | 11.2µM*
Cc1ccc2c(CNCc3cccs3)c(C(=O)O)n(Cc3ccc(F)cc3)c2c1 | ? | -27.2% | ? | -20.3% | -49.8%
CC(C)(C)NC(=S)Nc1ccc(Nc2ccccc2)cc1 | ? | -38.1% | ? | -13.8% | 12.6µM*
CCOc1cc2c(cc1NC(=O)CCC(=O)c1ccc(C)cc1)OC(C)C2 (configuration not stated) | . | 4.47µM* | . | . | .
O=C1c2ccc3c4c(ccc(c24)C(=O)N1CCCCO)C(=O)N(CCCCO)C3=O | 2.51µM* | -3.7% | ? | ? | 3.16µM*
CCN1CCC2(CC1)Cc1ccccc1CN(S(=O)(=O)c1ccccc1)C2 | . | 3.9%[6.33 µM] | . | . | .
Cn1c(Oc2ccc(-c3ccc(Br)cc3)cc2)c(C#N)c(=O)n(C)c1=O | . | 12.6µM* | . | . | .
Cc1ccc(N/C(N)=N/c2nc(C)cc(N3CCCCC3)n2)c(C)c1 | ? | -4.1% | ? | 22.4µM* | -22.4%
Cc1ccc(Nc2cc(C)nc3nc(Cc4ccc(Cl)cc4)nn23)cc1 | 3.98µM* | -2.2% | . | 14.1µM* | -58.2%
C#CCN(C[C@H]1[C@H](OC(=O)NCC2CCCCC2)[C@H](OC(=O)NCC2CCCCC2)C[C@@H](C(=O)OC)[C@H]1C(=O)OC)S(=O)(=O)c1ccc(C)cc1 | -1.0% | 0.0% | ? | -8.6% | -29.1%
CCCCCN1CSC(=S)N(Cc2ccccc2)C1 | 10µM* | ? | ? | -29.8% | -8.5%
COc1cc(C#N)ccc1OC(C)C(=O)Nc1cc(C)ccc1C (configuration not stated) | . | -2.0% | . | . | .
O=C1CN(CC(=O)Nc2c(Cl)cccc2Cl)CCN1 | . | 23.1% | . | . | .
CC(Sc1ccccc1F)C(N)=O (configuration not stated) | . | -28.8% | . | . | .

From PubChem BioAssay
